In all, about 290,000 compounds went through this assay and about 890 (0.31%) were called active. Rule as the data show it: active = inhibition mostly above about 52% (no sharp cut-off); inactive = mostly below about 76%. Shown is part of a subset that was picked to be rich in actives.
Test: cell-free HIV fusion peptide-binding blockers – biochemical, uHTS, fluorescence dequenching, primary screen (AID 1986)
Settings: 30 min, stronger effect = higher value

Row | SMILES | inhibition (at 20 µM) | inhibition (measured here: repeat confirmation average inhibition, at 18.6 µM) [%]
1 | COc1ccc(/C=C2\SC(=N)N(c3nccs3)C2=O)cc1OC | 13.9% (inactive) | –
2 | N#C/C(=C\c1ccc(N2CCCCC2)o1)C(N)=O | 91.9% (active) | –
3 | O=C(NC(=S)Nc1ccc2oc(=O)ccc2c1)c1ccccc1F | -0.2% (inactive) | –
4 | O=C(NC(NC(=O)c1ccccc1)c1cccc([N+](=O)[O-])c1)c1ccccc1 | 4.1% (inactive) | –
5 | Cc1onc(-c2ccccc2Cl)c1C(=O)N1CCCc2ccccc21 | -0.5% (inactive) | –
6 | COc1ccc(/C=C2/SC(c3ccc(C)cc3)=NC2=O)cc1OC | 0.3% (inactive) | –
7 | Cc1ccc(/C=C2\Oc3c(ccc(O)c3CN3CCN(CCO)CC3)C2=O)cc1 | 35.2% (inactive) | –
8 | CCOC(=O)CC1C(=O)NCCN1c1nc2c(C)cccn2c(=O)c1/C=C1\SC(=S)N(CC(C)C)C1=O (configuration not stated) | 117% (active) | –
9 | CCCNC(=O)NC(=O)CSc1nnc(C)n1N | 1.6% (inactive) | –
10 | O=C(Nc1ccc([N+](=O)[O-])cc1)N1CCCCCC1 | -1.7% (inactive) | –
11 | CN(C)c1cccc2c(C=C(C#N)C#N)ccc(N(C)C)c12 | 89.8% (active) | –
12 | COc1ccccc1NC(=O)c1nn(-c2ccc(F)c(F)c2)ccc1=O | -0.5% (inactive) | –
13 | O=C1/C(=C\c2ccc(Br)cc2)SC(=S)N1NS(=O)(=O)c1ccccc1 | 67.6% (inactive) | 0.2
14 | COCCCN(C(=O)c1ccco1)c1nc(-c2ccc(OC)cc2)cs1 | 2.9% (inactive) | –
15 | O=C(Nc1cccc(Oc2ccc(C(=O)O)c(C(=O)O)c2)c1)c1ccc(-c2ccccc2)cc1 | 75.5% (active) | –
16 | Cc1ccc(-n2c3c(cc(C(=O)NC4CCSC4=O)c2=O)C(=O)CCC3)cc1 (configuration not stated) | -1.5% (inactive) | –

Row | SMILES | inhibition (at 20 µM) | inhibition (measured here: repeat confirmation average inhibition, at 18.6 µM) [%]
17 | S=C(NCCc1ccccc1)NC1CC2CCC(C1)N2Cc1ccccc1 (configuration not stated) | -0.5% (inactive) | –
18 | O=C(N/N=C/c1cc([N+](=O)[O-])cc([N+](=O)[O-])c1O)/C(=C\c1cccs1)NC(=O)c1ccccc1 | 65% (active) | –
19 | Cn1c(=O)n(C)c2cc(/C=N/NC(=O)c3ccncc3)ccc21 | 1.3% (inactive) | –
20 | Cc1ccc(S(=O)(=O)Nc2nc(-c3ccccc3)cs2)cc1 | 6.9% (inactive) | –
21 | Cc1onc(-c2c(F)cccc2Cl)c1C(=O)OCC(=O)NC(N)=O | -0.8% (inactive) | –
22 | CC(C)Nc1cc(N2CCCC2)ccc1[N+](=O)[O-] | -0.2% (inactive) | –
23 | CC(C(=O)N1CCc2ccccc21)n1cccc1 (configuration not stated) | -2.3% (inactive) | –
24 | O=C(O)CCN1C(=O)/C(=C\c2ccc(-c3nc4ccccc4s3)o2)SC1=S | 73.9% (active) | –
25 | CC(C)[C@@H]1NC(=O)N(c2ccc(Oc3ccccc3)cc2)C1=O | -2.5% (inactive) | –
26 | COc1ccc2sc(C)[n+](C)c2c1 | -2.6% (inactive) | –
27 | CCOC(=O)N1CCN(C(=O)c2cc3c(=O)n4cccc(C)c4nc3s2)CC1 | 1.5% (inactive) | –
28 | CN1/C(=C\C=C2/SC(=S)N(CC(=O)O)C2=O)C(C)(C)c2ccccc21 | 148% (inactive) | –
29 | CCOc1ccc(-n2c(C)cc(/C=C3/C(=N)N4C(=NC3=O)SN=C4S(C)(=O)=O)c2C)cc1 | 66.6% (active) | –
30 | CCCCNC(=O)CNC(=S)N(Cc1ccc(C)cc1)Cc1ccco1 | 2.5% (inactive) | –
31 | O=C(NNC(=O)c1ccc([N+](=O)[O-])cc1)c1ccc(Br)cc1 | 2% (inactive) | –
